ClpP mod: qHTS Assay for Activators of ClpP. 340,000 tested, 1.9% active. ATP-dependent Clp protease proteolytic subunit (Bacillus subtilis (strain 168)), P80244. Potency, µM (top dose mostly 57.5 µM), for inactives: at the highest dose activity change, negative = active. AID 651965, 2013. purified B. subtilis ClpP, FRET peptide cleavage, 20 min; active = well fitted falling curve with a large enough effect; inconclusive = small, poorly fitted or top-dose-only effect; inactive = no such curve, though single readings can be large or run the other way; also: potency is read from the fitted curve at half-maximal effect; the source files actives as falling curves though it sought activators and does not explain the sign; nearly all actives have a fitted effect of over 65% in size
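Buffer: 100 mM Tris/HCl pH8, 100 mM KCl, 0.05% low protease BSA, 2.5% glycerol, 0.01% Tween-20. ClpP 10 microg/mL final; 20 min RT; delta FRET normalized to ADEP and DMSO controls.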
IDH1 R132H inh: qHTS for Inhibitors of mutant isocitrate dehydrogenase 1 (IDH1): qHTS | Potency, µM (titrated, usually from 76.6 µM), without a hit: at the top dose activity change, negative = inhibition, usual class: inhibitors | 390,000 tested, 0.093% active | Isocitrate dehydrogenase [NADP] cytoplasmic (Homo sapiens), O75874 | AID 602179, 2012 | IDH1-R132H enzyme, NADPH consumption, diaphorase/resazurin fluorescence; also: potency is read from the fitted curve at half-maximal effect; % is scaled to controls: 0 for no effect and ±100 for the full control effect; nearly all actives have a fitted effect of over 65% in size
Target sequence (O75874 whole entry R132H, stated change not applied): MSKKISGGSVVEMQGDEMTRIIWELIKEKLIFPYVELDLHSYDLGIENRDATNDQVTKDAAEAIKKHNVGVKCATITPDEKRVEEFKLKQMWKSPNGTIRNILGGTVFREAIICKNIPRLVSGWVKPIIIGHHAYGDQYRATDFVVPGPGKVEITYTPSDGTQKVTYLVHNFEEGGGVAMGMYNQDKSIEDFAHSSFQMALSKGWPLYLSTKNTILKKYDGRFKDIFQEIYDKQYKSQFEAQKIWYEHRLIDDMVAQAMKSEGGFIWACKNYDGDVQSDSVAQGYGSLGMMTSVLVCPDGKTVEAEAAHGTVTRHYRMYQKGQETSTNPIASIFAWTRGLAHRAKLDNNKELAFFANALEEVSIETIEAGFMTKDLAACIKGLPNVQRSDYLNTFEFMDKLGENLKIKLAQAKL
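IDH1-R132H (0.5 ug/mL) preincubated 30 min with compound, then NADPH (0.016 mM) and alpha-KG (2 mM) added; 80 min at RT, pH 7.5. Remaining NADPH coupled via diaphorase/resazurin to fluorescence (540/590 nm); concentration-response curves normalized to no-enzyme control.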
RGS4 inh: Inhibitors of Regulator of G Protein Signaling (RGS) 4: qHTS; Transcreener GDP fluorescence polarization, RGS4-accelerated GTP hydrolysis; Potency, µM (highest dose often 114 µM), without a hit: at the highest dose activity change, negative = inhibition, most hits filed as inhibitors; 390,000 tested, 0.039% active; AID 504845, 2011; also: potency is read from the fitted curve at half-maximal effect; % is scaled to controls: 0 for no effect and ±100 for the full control effect; nearly all actives have a fitted effect of over 75% in size
Target sequence (P49798 whole entry, looked up): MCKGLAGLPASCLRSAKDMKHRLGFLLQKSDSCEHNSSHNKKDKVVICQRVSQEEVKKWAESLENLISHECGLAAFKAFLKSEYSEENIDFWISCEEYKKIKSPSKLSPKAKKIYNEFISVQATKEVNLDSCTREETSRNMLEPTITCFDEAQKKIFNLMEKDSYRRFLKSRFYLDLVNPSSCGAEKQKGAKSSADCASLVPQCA
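MLSMR compounds (23 nl, pin-transferred) preincubated 10 min at room temperature with a 500nM (2x) first reagent, then RGS4 at 900nM (2x) plus Transcreener GDP mix added; fluorescence polarization (620/688 nm) read before and after 90 min at 30 °C.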
LDHA inh: qHTS assay for inhibitors of human lactate dehydrogenase; purified LDHA, NADH/diaphorase-resazurin fluorescence; hits give low values; AID 1347041, 2019; 480,000 tested, 0.15% active; activity change, % (values are at about 110 or 230 µM); in the data active = activity change below about -30%; inconclusive = mostly about -25% to -30%;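 also: plate controls were DMSO wells for no effect and wells without enzyme for full effect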
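LDH5 2 nM; NADH 0.06 mM, pyruvate 0.2 mM; 200 mM Tris pH 7.4, EDTA, Tween-20; 5 min RT. Detection: diaphorase 0.133 mg/mL + resazurin 37 µM, fluorescence ex540/em590 at 0 and 20 min; normalized to enzyme-free and DMSO wells.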
Mito fusion act: qHTS Assay for Small Molecule Inhibitors of Mitochondrial Division or Activators of Mitochondrial Fusion | S. cerevisiae fusion-defective mutant growth rescue, CellTiterGlo 48 h | Potency, µM (titrated, usually from 46.1 µM), inactives show at the highest dose growth rescue (activation), most hits filed as activators | 320,000 tested, 0.23% active | AID 485298, 2010; also: potency is read from the fitted curve at half-maximal effect; % of control where 0% means no effect; nearly all actives have a fitted effect of over 45% in size
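S. cerevisiae fusion-defective temperature-sensitive mutants (e.g. fzo1-1, mgm1-5) grown 48 h at 37C in YPEG (ethanol/glycerol non-fermentable) medium with 23 nl compound per well; growth rescue read as CellTiterGlo luminescence.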
ASM inhibitor: Inhibitors of Secretory Acid Sphingomyelinase (S-ASM): qHTS; Sphingomyelin phosphodiesterase (Homo sapiens), P17405; placental ASM, HMU-PC fluorogenic substrate, 60 min; Potency, µM (highest dose often 57.5 µM), without a hit: at the highest dose activity change, negative = inhibition, hits mostly inhibitors; 340,000 tested, 0.006% active; also: potency is read from the fitted curve at half-maximal effect
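Fluorogenic HMU-PC substrate (9 uM final) is turned over by placental ASM in 60 min at 37 C after a 10 min compound preincubation. Reaction ended by alkaline stop (pH 10), with fluorescence read at 386/447 nm.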
An asterisk follows results filed as active; i = inactive; ? = inconclusive; / = not tested or not shown; [ ] = remark or other dose. The full list was thinned out, with hits kept by preference. Unless noted, calls follow the shape of the dose curve; as a rule, active = well fitted curve in the direction sought with a large enough effect; inconclusive = small, poorly fitted or top-dose-only effect, or another doubt; inactive = no such curve, though single readings can be large; an effect the other way counts as inactive or inconclusive.

SMILES	ClpP mod	IDH1 R132H inh	RGS4 inh	LDHA inh	Mito fusion act	ASM inhibitor
CC1CCCC(NC(=O)c2cncc(Br)c2)C1 (stereo not given)	/	/	/	13	/	/
CSCCC(NC(=O)c1occc1C)C(=O)O (stereo not given)	25µM*	7%	21%	0	5%	4%
O=C(Nc1ccc2ccccc2n1)c1ccc(S(=O)(=O)N2CCCCC2)cc1	/	/	/	4	/	/
O=C(Nc1ccc2nc[nH]c(=O)c2c1)c1ccc(F)cc1Cl	/	/	/	0	/	/
CCc1cccc(C)c1NC(=O)C1CN(S(=O)(=O)c2ccccc2)CCN1S(=O)(=O)c1ccccc1 (stereo not given)	25µM*	-2%	-11%	-6	1%	0%
CCOc1ccccc1OC(=O)c1ccccc1	/	/	/	4	/	/
Cc1cccc(C(=O)Oc2csc(=S)n2C(=O)c2cccc(C)c2)c1	0%	-9%	-36%	-33*	12%	-3%
Cc1nc2c(ccc3nc(NC(=O)C(c4ccccc4)c4ccccc4)sc32)s1	2%	13%	-6%	2	7.1µM*	-6%
O=C(NC1CCCC(C(F)(F)F)C1)c1ccsc1 (stereo not given)	/	/	/	11	/	/
CCCCc1cc(=O)oc2cc(C)cc(OCC(=O)O)c12	8.9µM*	2%	5%	2	3%	13%
COc1ccc(NC(=O)Cn2cnc3c(nnn3Cc3ccc(C)cc3)c2=O)c(OC)c1	/	/	/	-3	/	/
COc1ccccc1-c1ccc(/C=C2/C=C(CC(C)C)OC2=O)o1	35µM*	7%	-11%	0	?	246%
COc1cccc(-c2c(NC(=O)c3cccc([N+](=O)[O-])c3)oc3ccccc3c2=O)c1	/	/	/	0	/	/
COCCNc1nc(Oc2ccc(NC(C)=O)cc2)c2sc(-c3ccccc3)cc2n1	32µM*	/	/	-8	/	/
Cc1ccc2nc3c(cc(C#N)c(=O)n3-c3nccs3)c(=O)n2c1	2.5µM*	7%	-5%	4	3%	i
CC(C)(C)NC(=O)CN(C(=O)C1(C)CC(=O)N=C2C=CC=CN21)C1CCCC1 (stereo not given)	?	3%	-29%	-3	2%	27%
Nc1nc(N)c2cc([N+](=O)[O-])ccc2n1	0%	1%	2%	-30*	/	-2%
COC(=O)c1cccc(S(=O)(=O)N(Cc2ccco2)Cc2cc3cc(OC)c(OC)cc3[nH]c2=O)c1	28µM*	-2%	-4%	3	-3%	16%
Cc1ccc2occ(/C=C/C(=O)c3ccccc3O)c(=O)c2c1	16µM*	-6%	44%	-11	-3%	30%
CC(CNC(=O)Cc1n[nH]c(=O)c2ccccc12)c1ccccc1 (stereo not given)	/	/	/	-3	/	/
COc1ccc(CNc2ncnc3c2c(-c2ccccc2)cn3-c2ccccc2)cc1	25µM*	-9%	-7%	4	/	/
COc1cc2c(c3ccccc13)CCCC2=O	28µM*	9%	-27%	1	/	271%
CC(C)Oc1ccc(CNC(=O)Cn2c(-c3cccs3)cc3ccccc32)cc1	35µM*	-2%	18%	-4	/	/
COc1cc(-c2noc(-c3ccc(C(C)(C)C)cc3)n2)cc(OC)c1OC	/	/	/	-1	/	/
CC1(C)O[C@@H]2C[C@H]3[C@@H]4C[C@H](F)C5=CC(=O)C=C[C@]5(C)[C@@]4(F)[C@@H](O)C[C@]3(C)[C@]2(C(=O)CO)O1	0%	10%	-6%	-2	-2%	0%
SMILES	ClpP mod	IDH1 R132H inh	RGS4 inh	LDHA inh	Mito fusion act	ASM inhibitor
Cc1ccc(NCc2nc3ccccc3n2C)cc1	14µM*	1%	-27%	2	-5%	-3%
O=C(NCc1ccc(Cl)cc1Cl)C1CCN(c2ncnc3nc[nH]c23)CC1	/	/	/	-1	/	/
CC1CCC(NC(=O)c2cc(=O)c3ccccc3o2)CC1 (stereo not given)	/	/	/	7	/	/
COCCOC(=O)c1c(C)oc2ccc(OCc3ccccc3)cc12	/	2%	-24%	-5	11µM*	-8%
COc1ccc(-c2ccc3c(c2)C2CC3CCN2C(=O)OCc2ccccc2)cc1 (stereo not given)	-7%	2%[38.3 µM]	-10%	0	/	-10%
COC(=O)c1ccc2c(=O)n(CCCCCC(=O)NCc3ccccn3)c(=O)[nH]c2c1	32µM*	1%	9%	-7	1%	i
O=C(CSC1=Nc2ccccc2C2=NC(c3ccccc3)C(=O)N12)Nc1ccc(F)cc1F (stereo not given)	/	/	/	2	/	/
Cc1nc2scc(C)n2c(=O)c1S(=O)(=O)NCCc1ccccc1	3%	7%	-80%[56.9 µM]	-2	-6%	0%
Cc1ccc2nc(-c3ccc(NC(=O)Cc4cccs4)cc3)[nH]c2c1	?	9%	10%	-12	-3%	2%
COC(=O)c1[nH]c2cc(OC)c(OC)cc2c1NC(=O)Oc1ccccc1	32µM*	7%	-35%	11	0%	10%
CC(=O)O/N=C(/C)c1ncc(C(F)(F)F)cc1N1CCOCC1	14µM*	8%	12%	-9	3%	-2%
Cc1nonc1C(=O)N/N=C/c1ccc(O)c(O)c1	28µM*	3%	-6%	9	-3%	4%
O=C(COC(=O)Cn1nnc(-c2ccccc2)n1)Nc1ccccc1Br	/	2%	8%	0	/	0%
Cc1ccc(-c2nc(C#N)c(NCC(C)C)o2)cc1	/	/	/	-5	/	/
Cc1cc(=O)oc2cc(OCC(=O)Nc3c(C)n(C)n(-c4ccccc4)c3=O)c(Cl)cc12	32µM*	4%	-15%	-1	1%	215%
Cc1ccc(C2CCCN2C(=O)c2cc(C)on2)cc1 (stereo not given)	/	/	/	7	/	/
COc1ccccc1CCNC(=O)c1csc2ccccc12	/	/	/	9	/	/
